# Test results: PubChem BioAssay (NCI)
# This is part of a sample that, as a whole, favours compounds with a hit. Of some 79,000 tested, about 15% had one in any assay. Values without a mark were called inactive. Activity calls are given as the source filed them. Rule as the data show it: active = growth inhibition above about 70%; inactive = the rest.
# How the values were obtained:
# [1] = NCI Yeast Anticancer Drug Screen. Data for the rad50 strain (AID 155);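 also: 0% = growth of vehicle-only cultures of the same strain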; settings: S. cerevisiae rad50 strain growth inhibition; at 50.0 µM; hits give high values
# Outline: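 Vehicle-treated cultures provide the reference for the growth inhibition reported for compound-exposed, repair-deficient yeast.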
# [2] = NCI Yeast Anticancer Drug Screen. Data for the mec2-1 strain (AID 157); settings: S. cerevisiae mec2-1 strain, at 50.0 µM, hits give high values
# Outline: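 Mutant yeast (mec2-1) grown with compound; growth inhibition relative to vehicle control reported.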
# [3] = NCI Yeast Anticancer Drug Screen. Data for the sgs1 mgt1 strain (AID 161);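 also: 0% = growth of cultures given vehicle only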; settings: S. cerevisiae sgs1 mgt1 strain, at 50.0 µM, hits give high values
# Outline: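 This yeast growth screen uses a strain with defined DNA-repair lesions; compound-treated growth is compared with vehicle-treated growth.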
# [4] = NCI Yeast Anticancer Drug Screen. Data for the cln2 rad14 strain (AID 165);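 also: 0% = growth equal to vehicle treated cultures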; settings: S. cerevisiae cln2 rad14 strain, at 50.0 µM, hits give high values
# Outline: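 Readout is yeast growth inhibition versus vehicle-treated controls, using a strain with cln2 and rad14 alterations exposed to compound.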
# [5] = NCI Yeast Anticancer Drug Screen. Data for the bub3 strain (AID 167); settings: S. cerevisiae bub3 mutant strain, at 50.0 µM, hits give high values
# Outline: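 Mutant yeast screening strain plus compound; vehicle-treated cultures serve as the 0% inhibition reference.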
# [6] = NCI Yeast Anticancer Drug Screen. Data for the mlh1 rad18 strain (AID 175); settings: S. cerevisiae mlh1 rad18 strain growth inhibition; at 50.0 µM; hits give high values
# Outline: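 Genetically defined yeast (DNA repair-deficient) exposed to compounds; growth inhibition determined relative to vehicle.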
Compound,growth inhibition [1],growth inhibition [2],growth inhibition [3],growth inhibition [4],growth inhibition [5],growth inhibition [6]
COc1ccc(Cc2cc(OC)c(OC)c(OC)c2)cc1O,2.2%,11.4%,-16.4%,-22.1%,19.9%,-21.2%
O=c1c2cccnc2ncn1CCCN1CCCCC1,-23.8%,1.85%,9.25%,-7.5%,5.65%,-6.25%
CN(C)[C@@H]1C(=O)C(C(=O)NCNC2CC(C)(C)N(O)C(C)(C)C2)=C(O)C2(O)C(=O)C3=C(O)c4c(O)cccc4[C@@](C)(O)C3CC12 (stereo partly drawn),-1.2%,30.6%,2.55%,-37%,-22.1%,24.6%
O=C(O)C12CCC(CC1=O)C2 (stereo not drawn),5.8%,4.4%,11.3%,13.7%,-2%,14.1%
CCOC(=O)C(NC(C)=O)C(C)O (stereo not drawn),5.85%,3.95%,5.05%,3.85%,2.95%,-0.75%
CC1CCC(C)C(O)C1 (stereo not drawn),-21.9%,-22.3%,-19.1%,23.1%,-27.8%,3.25%
CC1(C)/C(=N\NC(N)=O)C2CCC1C2 (stereo not drawn),-19.9%,-25.6%,2.65%,-4.05%,-11.6%,-16.9%
Oc1ccccc1C1N=NC2=C(CCCC2)N1O (stereo not drawn),-12.9%,-26.4%,-2.5%,-12.1%,21.9%,-7.15%
CN1CC=C(C#CC(C)(C)O)CC1,-13%,-17.4%,-0.65%,4.7%,-5.9%,-25.3%
COc1cc(N=Nc2ccc(S(=O)(=O)O)cc2)ccc1N=Nc1ccc2c(S(=O)(=O)O)cccc2c1O,15%,-8.05%,14.3%,11.4%,5.8%,2.15%
O=C1c2cccc3cc([N+](=O)[O-])cc(c23)C(=O)N1CCNCCNCCNCCN1C(=O)c2cccc3cc([N+](=O)[O-])cc(c23)C1=O,86% (active),89% (active),89.3% (active),90.2% (active),89.2% (active),90.9% (active)
COc1c(CC=C(C)C)c(O)c(C(CC(C)C)c2c(O)c(CC=C(C)C)c(O)c(C(C)=O)c2O)c(O)c1C(C)=O (stereo not drawn),32.9%,41.5%,34%,41.3%,38.5%,31.1%
Nc1ccc2cccc(N)c2n1,34.5%,12.2%,8.85%,5.9%,-5.65%,-0.55%
O=S(=O)(OCCCCCCCCCCOS(=O)(=O)c1ccc(Cl)cc1)c1ccc(Cl)cc1,-7.6%,-3.6%,-3.6%,8.6%,-5.3%,-4.55%
CC(=O)c1c(C)[nH]c(C(=O)O)c1C,24.7%,4.3%,8.75%,-14.4%,5.35%,16.6%
Cc1cccc(NS(=O)(=O)c2ccc3c(c2)OCCOCCOCCOCCO3)c1,1.65%,-11.1%,7.05%,-28%,-11.4%,-9.45%
O=C(Nc1ccc(S(=O)(=O)NC2CCCCC2)cc1)OC(c1ccccc1)c1ccccc1,21.6%,-0.75%,18.2%,13.8%,-6.15%,1.45%
CC(=O)OCC1OC(n2c(Br)nc3c(N)ncnc32)C2OC(C)(C)OC12 (stereo not drawn),14.3%,6.2%,16.4%,-2.7%,1.3%,-6.55%
Clc1ccc(-c2onc3ccc(Br)cc23)cc1,-6.65%,-12.3%,-1.15%,-17.9%,-0.75%,8.5%

Compound,growth inhibition [1],growth inhibition [2],growth inhibition [3],growth inhibition [4],growth inhibition [5],growth inhibition [6]
CN1CCc2nc(N)nc(-c3nc(N)nc4c3CN(C)CC4)c2C1,-3.15%,-12.2%,-11.4%,-17.1%,-37.1%,-1.8%
CS(=O)(=O)CC(=O)c1ccc(O)cc1O,4.55%,3.55%,-0.6%,-43.2%,-13.1%,-7%
COc1ccc(C(O)C(c2ccc(OCc3ccccc3)cc2)c2ccc(OCc3ccccc3)cc2)cc1 (stereo not drawn),1.05%,-27.9%,-5.15%,-4.25%,-29.2%,-22.4%
Clc1c(Cl)c2ccccc2c2ccccc12,10.1%,-8.4%,11.3%,8.85%,32.5%,4.85%
COC(=O)/C=C/CCCC1CCCCC1,-7.8%,-3.85%,4.9%,0.45%,-14.9%,-13.9%
O=c1oc2c(ccc3ccccc32)c(O)c1-c1cccc2ccccc12,99.2% (active),99.5% (active),99.5% (active),99% (active),97.7% (active),99.3% (active)
NC(=O)C1CCN(S(=O)(=O)c2ccccc2)CC1,-0.85%,-9.1%,8.55%,-37.6%,-1.5%,-18.4%
Cc1ccc(S(=O)(=O)N(C)c2cc(Cl)c(I)cc2Cl)cc1,38.9%,-5.05%,8.9%,0.25%,25.1%,5.2%
CC(=O)NC1=NC(=O)/C(=C/Cc2cccs2)N1C,6.8%,16.1%,1.55%,-5.55%,-23.8%,-25.4%
Cc1ccc(NC(=O)COc2cc(Cl)c(Cl)cc2Cl)c([N+](=O)[O-])c1,-28.9%,-4.8%,-11.8%,-0.55%,-0.2%,-0.4%
NCCN1C(=O)c2ccccc2C1(O)c1ccc(Cl)cc1 (stereo not drawn),-6.25%,-35.4%,-7%,-4.6%,-14.9%,-0.65%
O=c1[nH]c(C(F)(F)F)c(CCc2ccccc2)c(=O)[nH]1,3.5%,20.1%,36.9%,-3.8%,36.3%,29.8%
O/N=C1\CCc2nonc2\C1=N/Nc1ccccc1,-2.05%,2.8%,-2.35%,1.45%,7%,-1.9%
CC1(C)S[C@H](c2ccccc2C(=O)O)N[C@@H]1CC(=O)O,-35.3%,-6.9%,-49.5%,-21.7%,-26.5%,-31.4%
Nc1nc(N)c2c(n1)NCN(OCCOc1ccc(Cl)cc1Cl)C2,1.1%,3%,9.15%,-26.8%,-14.8%,9.8%
COc1cc(C=Nc2ccc(N3CCOCC3)cc2)ccc1O,-1.1%,-3.45%,-8.45%,-18.6%,12.6%,-1.25%
C/C=C/C(=O)Oc1ccccc1/C=C/C(=O)CCCCCC,15.2%,11.1%,23.6%,8.25%,10.9%,10.9%
CC(C)(C)C(=O)C(=O)O,19.9%,-13.2%,-3.7%,1.15%,-8.5%,14.6%
C=C1C(=O)OC2C1CCC(C)=C1C(=O)C=C(C)C12 (stereo not drawn),-24.3%,-12.5%,-6.6%,13.2%,-13.9%,-16.2%
